{"source": "PubChem BioAssay (Tox21)", "note": "Calls of active or inactive are those of the source. Calls follow the shape of the full dose curve. % is scaled to controls: 0 for no effect and ±100 for the full control effect."}
{"target": "Androgen receptor (Homo sapiens) (UniProt P10275)", "sequence (P10275 whole entry, looked up)": "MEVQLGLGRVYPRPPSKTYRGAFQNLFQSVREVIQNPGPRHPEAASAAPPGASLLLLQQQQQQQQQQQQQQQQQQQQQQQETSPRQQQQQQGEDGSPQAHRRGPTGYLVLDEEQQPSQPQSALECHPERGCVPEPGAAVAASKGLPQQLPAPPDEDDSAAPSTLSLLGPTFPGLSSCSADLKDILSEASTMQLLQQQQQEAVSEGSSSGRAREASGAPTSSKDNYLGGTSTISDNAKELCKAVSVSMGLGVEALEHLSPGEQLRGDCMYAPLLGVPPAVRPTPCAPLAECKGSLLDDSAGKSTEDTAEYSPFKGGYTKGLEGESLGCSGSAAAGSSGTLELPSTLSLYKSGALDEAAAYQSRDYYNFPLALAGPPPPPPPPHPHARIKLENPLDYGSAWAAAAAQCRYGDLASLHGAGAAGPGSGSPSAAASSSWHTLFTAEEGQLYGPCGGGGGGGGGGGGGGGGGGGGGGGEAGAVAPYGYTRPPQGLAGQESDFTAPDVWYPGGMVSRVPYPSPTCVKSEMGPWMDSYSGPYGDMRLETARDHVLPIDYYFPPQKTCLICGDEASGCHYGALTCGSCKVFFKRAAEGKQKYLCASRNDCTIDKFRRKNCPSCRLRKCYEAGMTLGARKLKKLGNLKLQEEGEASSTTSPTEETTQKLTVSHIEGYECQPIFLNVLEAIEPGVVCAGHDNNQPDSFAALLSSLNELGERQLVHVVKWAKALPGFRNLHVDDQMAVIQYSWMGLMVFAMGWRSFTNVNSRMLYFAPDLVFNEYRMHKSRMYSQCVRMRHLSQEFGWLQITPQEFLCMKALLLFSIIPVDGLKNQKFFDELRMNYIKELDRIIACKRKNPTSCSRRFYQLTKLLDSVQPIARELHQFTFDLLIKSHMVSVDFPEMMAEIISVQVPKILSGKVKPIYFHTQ", "experiment": "qHTS assay to identify small molecule agonists of the androgen receptor (AR) signaling pathway in the presence of an antagonist (AID 1259381); also: nearly all actives have a fitted effect of over 15% in size", "conditions": "MDA-kb2 MMTV-luciferase, AR agonist + nilutamide, 16 h; series mostly up to 92.4 µM; activation: at the top concentration", "from_the_text": "National Center for Advancing Translational Sciences [NCATS] NIH Chemical Genomics Center [NCGC] U.S. Environmental Protection Agency [EPA] National Institutes of Environmental Health Sciences [NIEHS] National Toxicology Program [NTP] Assay overview: Androgen receptor (AR) is an important member of nuclear receptor family. Its signaling plays a critical role in AR-dependent prostate cancer and other androgen related diseases. Considerable attention has been given in the past decades to develop methods to study and screen for the environmental chemicals that have the potential to interfere with metabolic homeostasis, reproduction, developmental and behavioral functions. Therefore AR binding assay for screening against androgen agonists and antagonists can be used to identify potential endocrine disruptors. MDA-kb2 cells (from ATCC, deposited by Wilson et al.) are human breast carcinoma cells that were stably transfected with a luciferase reporter gene under control of the MMTV promoter that contains response elements for both androgen receptor (AR) and glucocorticoid receptor (GR). This particular screening for measuring luciferase reporter gene activity using MDA-kb2 cells against Tox21 10K library compounds is a confirmation study on agonist mode screening in the presence of AR-antagonist compound (Nilutamide) at 3.0uM final concentration.\nAssay Protocol Summary: MDA-kb2 cells (cells cultured without CO2) were dispensed at 3,000 cells/well in 4uL of culture medium into white wall/solid-bottom 1536-well plates (Corning Life Sciences, Corning, NY) using a Multidrop Combi (Thermo Fisher Scientific Inc., Waltham, MA) dispenser. The assay plates were incubated at 37C and 0% CO2 for 5hr. One uL of 3.0uM (final concentration) Nilutamide or assay buffer was added using two separate tips of Flying Reagent Dispenser (FRD, Aurora Discovery, San Diego, CA). Then 23nL of compounds dissolved in DMSO at 15 concentrations and positive controls were transferred to the assay plates using a Pintool station (Wako, San Diego, CA). The assay plates were incubated at 37C and 0% CO2 for 16hr. For luciferase read, 4uL/well ONE-Glo reagent (Promega Corporation, Madison, WI) was added to each well of the assay plates using FRD. After 30min incubation at room temperature, the luminescence signal was measured using a ViewLux plate reader (PerkinElmer, Shelton, CT)."}
{"smiles": "CN[C@@H]1[C@H](O)[C@H](NC)[C@H]2O[C@@]3(O)C(=O)C[C@@H](C)O[C@H]3O[C@@H]2[C@H]1O", "activation": "-2.76% [at 42.5 µM] (inactive)"}
{"smiles": "Cn1c(=O)c2c(ncn2CC2OCCO2)n(C)c1=O", "activation": "-1.78% [at 42.5 µM] (inactive)"}
{"smiles": "CCCCCCCCCCC", "activation": "0.405% (inactive)"}
{"smiles": "O=C(O)c1ccc(OCCN2CCCCC2)cc1", "activation": "-0.155% [at 42.5 µM] (inactive)"}
{"smiles": "CCNC(=O)/C=C/c1cccc(Br)c1", "activation": "-0.504% [at 42.5 µM] (inactive)"}
{"smiles": "CCCCCCCCCCCCCC(=O)OC", "activation": "1.13% (inactive)"}
{"smiles": "CC(C)C(=O)Nc1cccc(C(F)(F)F)c1", "activation": "0.31% [at 42.5 µM] (inactive)"}
{"smiles": "C=CCCCCCCCCCCC", "activation": "2.68% [at 8.39 µM] (inactive)"}
{"smiles": "O=C1c2ccccc2-c2ccccc21", "activation": "0.0152% (inactive)"}
{"smiles": "CCCOCCOCCOCCO", "activation": "-2.24% (inactive)"}
{"smiles": "OC(CCN1CCCCC1)(c1ccccc1)c1ccccc1", "activation": "-2.35% [at 42.5 µM] (inactive)"}
{"smiles": "Cc1nc2n(c(=O)c1CCN1CCC(C(=O)c3ccc(F)cc3)CC1)CCS2", "activation": "-7.34% [at 42.5 µM] (inactive)"}
{"smiles": "CCCCCCCCCCCCCCCCCCN(C)C", "activation": "-1.35% [at 42.5 µM] (inactive)"}
{"smiles": "COCC(=O)Nc1c(I)c(C(=O)NCC(O)CO)c(I)c(C(=O)N(C)CC(O)CO)c1I", "note": "(stereo not given)", "activation": "1.2% [at 42.5 µM] (inactive)"}
{"smiles": "CCCCC(CC)CNC(=O)CC(C)OC(=O)CCC(=O)O", "note": "(stereo not given)", "activation": "6.13% [at 42.5 µM] (inactive)"}
{"smiles": "Cc1ncc([N+](=O)[O-])n1CC(O)CCl", "note": "(stereo not given)", "activation": "6.02% [at 42.5 µM] (inactive)"}
{"smiles": "CCCCC[Si](OCC)(OCC)OCC", "activation": "0.39% (inactive)"}
{"smiles": "Nc1ccnc(=O)[nH]1", "activation": "0.0709% (inactive)"}
{"smiles": "CC(=O)OC[C@H]1O[C@@H](OC(C)=O)[C@H](OC(C)=O)[C@@H]1OC(C)=O", "activation": "-0.453% [at 42.5 µM] (inactive)"}
{"smiles": "CC(C)COC(=O)COc1ccc(Cl)cc1Cl", "activation": "1.08% (inactive)"}
{"smiles": "COc1cccc2sc(N)nc12", "activation": "10.1% (inactive)"}
{"smiles": "CCCCCCCCCCCCCCCCI", "activation": "0.857% [at 19 µM] (inactive)"}
{"smiles": "O=C(O)c1ccccc1C(=O)Nc1ccc(S(=O)(=O)Nc2nccs2)cc1", "activation": "-0.871% [at 42.5 µM] (inactive)"}
{"smiles": "COC(OC)C(C)c1ccccc1", "note": "(stereo not given)", "activation": "-0.33% (inactive)"}
{"smiles": "CNC(=O)NC", "activation": "-1.26% (inactive)"}
{"smiles": "O=C1OC(=O)c2cc(Oc3ccc4c(c3)C(=O)OC4=O)ccc21", "activation": "1.49% (inactive)"}
{"smiles": "C=CCOCC(O)CCl", "note": "(stereo not given)", "activation": "1.94% (inactive)"}
{"smiles": "O=S(=O)(O)SSS(=O)(=O)O", "activation": "-0.452% (inactive)"}
{"smiles": "O=C(CN1CCN(Cc2ccc3c(c2)OCO3)CC1)N1c2ccccc2Sc2ccccc21", "activation": "-2.55% [at 42.5 µM] (inactive)"}
{"smiles": "CCN(CC)C(=O)C1CN2CCc3cc(OC)c(OC)cc3C2CC1OC(C)=O", "note": "(stereo not given)", "activation": "-0.901% [at 42.5 µM] (inactive)"}
{"smiles": "O=C(O)c1ccccc1C(=O)OCc1ccccc1", "activation": "3.63% (inactive)"}
{"smiles": "CCC(C)(C)C1CCC(=O)CC1", "activation": "-0.119% (inactive)"}
{"smiles": "COc1ccc(/C=N/NC(=O)c2ccncc2)cc1OC", "activation": "1.51% [at 42.5 µM] (inactive)"}
{"smiles": "CC(=O)OC(C(=O)c1ccccc1)c1ccccc1", "note": "(stereo not given)", "activation": "-1.41% (inactive)"}
{"smiles": "COc1cc([N+](=O)[O-])ccc1N", "activation": "1.38% (inactive)"}
{"smiles": "O=c1[nH]c(=O)c2ccccc2o1", "activation": "0.0729% [at 42.5 µM] (inactive)"}
{"smiles": "CC(=O)N1CCN(c2ccc(O)cc2)CC1", "activation": "1.42% [at 42.5 µM] (inactive)"}
{"smiles": "Nc1cc(C(=O)O)ccc1Cl", "activation": "2.11% (inactive)"}
{"smiles": "O=CN1CCOCC1", "activation": "0.942% (inactive)"}
{"smiles": "Nc1ccc(S(=O)(=O)Nc2ccccn2)cc1", "activation": "-0.0829% [at 42.5 µM] (inactive)"}
